Source: PubChem
SMN2 splice up – SMN2 splice variant enhancement. HEK293 SMN2-luciferase splicing reporter, luminescence, 30-36 h. 210,000 compounds, 2.8% hits. Potency, µM (top dose mostly 46.1 µM), without a hit: at the highest dose activity change, positive = activation, most hits filed as activators; note: % of control where 0% means no effect; nearly all actives have a fitted effect of over 55% in size
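qHTS luciferase splicing reporter: luminescence rises when SMN2 exon 7 is included in transfected HEK293 cells. Compound exposure lasted 30-36 h at 37C, with 4.5 mM final sodium butyrate as control, followed by a ONE-Glo read.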
uPA surface inh – inhibitors of cell surface uPA generation; cell surface uPA generation assay, qHTS; Potency, µM (series often up to 38.3 µM), inactives show at the top dose activity change, negative = inhibition, most hits filed as inhibitors; 330,000 compounds, 0.31% hits; active = well fitted inhibition curve with a large enough effect; inconclusive = small, poorly fitted or top-dose-only effect; inactive = no such curve, though single readings can be large or run the other way; tested in mouse RAW 264.7 cells; note: % is set by controls: 0 for no effect and ±100 for the full control effect; nearly all actives have a fitted effect of over 55% in size
FLuc modulator – counter-screen for miR-21 project: firefly luciferase inhibitors or activators. 360,000 compounds, 6.9% hits. purified FLuc, Km substrates, luminescence inhibition. Potency, µM (highest dose often 57.5 µM), for the others: at the highest dose activity change, negative = inhibition, most hits filed as inhibitors. P08659;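 note: plate controls were vehicle for no effect and reference inhibitor for full effect; nearly all actives have a fitted effect of over 55% in size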
Target sequence (P08659 whole entry, looked up): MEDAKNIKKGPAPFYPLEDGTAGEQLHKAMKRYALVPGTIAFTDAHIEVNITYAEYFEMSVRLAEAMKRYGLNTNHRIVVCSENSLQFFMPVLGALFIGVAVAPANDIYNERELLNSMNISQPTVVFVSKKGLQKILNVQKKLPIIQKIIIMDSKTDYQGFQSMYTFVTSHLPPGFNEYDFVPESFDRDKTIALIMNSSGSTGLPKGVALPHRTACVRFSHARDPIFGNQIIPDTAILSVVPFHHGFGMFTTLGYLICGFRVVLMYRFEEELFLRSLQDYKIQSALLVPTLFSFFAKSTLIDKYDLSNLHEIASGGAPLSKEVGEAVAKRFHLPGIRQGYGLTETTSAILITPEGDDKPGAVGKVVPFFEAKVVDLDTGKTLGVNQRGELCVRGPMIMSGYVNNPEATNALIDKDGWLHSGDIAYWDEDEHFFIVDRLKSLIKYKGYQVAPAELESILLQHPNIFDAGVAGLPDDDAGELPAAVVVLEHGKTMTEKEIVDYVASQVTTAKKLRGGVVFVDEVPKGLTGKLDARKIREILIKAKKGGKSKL
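Purified P. pyralis luciferase (10nM final) with 10uM D-luciferin and 10uM ATP (Km levels) in 50mM Tris acetate pH 7.5, 10mM Mg acetate, 0.01% Tween-20, 0.05% BSA; qHTS 6-point titration, ~60 µM downward; luminescence read.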
ELG1 genotox – genotoxicity induction in ELG1-luciferase HEK293T cells | 330,000 compounds, 1.3% hits | HEK293T ELG1-luciferase reporter, luminescence, 16 h | AID 504466 | Potency, µM (titrated, usually from 46 µM), without a hit: at the highest dose activity change, positive = activation, usual class: activators; note: % of control where 0% means no effect; nearly all actives have a fitted effect of over 60% in size
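ELG1-luciferase HEK293T cells, 2,000/well; compound pinned in; 16 hr, 37 °C, 5% CO2; ONE-Glo, 30 min RT; luminescence on CCD imager.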
NPC1 promoter act – activators of NPC1 promoter; 320,000 compounds, 2.4% hits; AID 485313; Huh7 NPC1 promoter luciferase reporter, 24 h; Potency, µM (series often up to 9.22 µM), inactives show at the top dose activation, most hits filed as activators; note: % of control where 0% means no effect; nearly all actives have a fitted effect of over 60% in size
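Huh7 reporter cells (NPC1 promoter driving luciferase) are dosed with compound for 24 h at 37 °C, 5% CO2; luciferase detection reagent is then added and luminescence measured after 10 min at ambient temperature.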
Rab9 promoter act – Rab9 promoter activation; 320,000 compounds, 2.8% hits; AID 485297; Huh7 Rab9 promoter-luciferase reporter, luminescence, 24 h; Potency, µM (doses to about 9.22 µM), without a hit: at the top dose activation, negative = inhibition, actives largely listed as activators; note: % of control where 0% means no effect; nearly all actives have a fitted effect of over 60% in size
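Huh7 cells stably carrying a Rab9 promoter-luciferase reporter, 1500 cells per well in OP-MEM I with 10% FBS, treated with compound 24 hours at 37C. Luciferase activity read by luminescence after 10 minutes with Amplite reagent.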
Active calls of the source: *; ? = inconclusive; nt = not tested or not shown; [ ] = another dose, or the depositor's remark. Compounds with a hit are over-represented: about 7.3% of the library has one in this group of screens. Unless noted, calls come from the whole dose curve; as a rule, active = well fitted curve in the direction sought with a large enough effect; inconclusive = small, poorly fitted or top-dose-only effect, or another doubt; inactive = no such curve, though single readings can be large; an effect the other way counts as inactive or inconclusive. Potency is the fitted concentration of half-maximal effect.

SMILES | SMN2 splice up | uPA surface inh | FLuc modulator | ELG1 genotox | NPC1 promoter act | Rab9 promoter act
COc1cc(Br)c(/C=C(\C#N)c2nc3ccccc3[nH]2)cc1OC | 28% | nt | 8.5µM* | nt | nt | nt
COC(c1ccccc1)c1nnc(CCC(=O)N(C)CCOc2ccccc2)o1 (configuration not stated) | 12% | -3% | 27µM* | ? | 17% | 28%
COc1ccc(NC(=O)c2oc3ccc(S(=O)(=O)N(C)C4CCCCC4)cc3c2C)cc1Cl | nt | nt | -3% | nt | nt | nt
CN1CCN(C(=O)CCN2C(=O)S/C(=C/c3ccc(Cl)cc3)C2=O)CC1 | -1% | -4% | ? | 0% | 6% | 2%
COc1ccc(Cl)cc1NC(=O)C1CCN(S(=O)(=O)c2ccc3c(c2)CC(C)N3C(C)=O)CC1 (configuration not stated) | nt | nt | -1% | nt | nt | nt
Cc1ccc(-n2ncc(Cl)c2C(=O)NC2CC2)cc1 | nt | -3% | 11µM* | ? | 3.2µM* | 1.8µM*
Cc1c(OCc2ccc([N+](=O)[O-])cc2)ccc2c3c(c(=O)oc12)CCC3 | 5.6µM* | -2% | ? | ? | 1.1µM* | 1µM*
C=CCn1c(SCC(=O)NC2CC2)nnc1-c1cccc(OC)c1 | nt | 4% | 1% | 0% | -6% | -6%
COc1ccc(OC)c(Nc2c3ccccc3nc3ccccc23)c1 | nt | -6% | ? | -7% | -29% | -16%
C=CCn1c(C)cc(C(=O)CN2C(=O)NC3(CCCc4ccccc43)C2=O)c1C (configuration not stated) | 4% | -1% | 19µM* | 3% | 0% | 12%
Cc1ccc2c(c1)N(CCC(=O)NC1CCCCC1)C(=O)CO2 | nt | 1% | -1% | 0% | -1% | -6%
COc1ccc(-c2nnc(NC(=O)c3c(OC)cccc3OC)s2)cc1 | nt | ? | ? | -2% | 4% | 3%
COc1cccc(NC(=O)C(Cc2ccccc2)NS(=O)(=O)c2ccc3c(c2)oc(=O)n3C)c1 (configuration not stated) | -25% | nt | 0% | nt | nt | nt
CSc1ccc(CCNC(=O)CCn2c(=O)c3cccn3c3cccnc32)cc1 | nt | nt | 3% | nt | nt | nt
Cc1c(NC(=O)/C(C#N)=C/c2ccc(-c3cccc(Cl)c3)o2)c(=O)n(-c2ccccc2)n1C | -25% | -8% | -14% | -14% | -4% | -3%
CC(C)(C)C1CCC(C(=O)Nc2nccs2)CC1 (configuration not stated) | nt | -4% | ? | -1% | ? | 27%
CC(C)c1ccc(NC(=O)C2CC3CCC2C3)cc1 (configuration not stated) | nt | -2% | 11µM* | 21µM* | 3.5µM* | 3.2µM*
CC1(C)Cc2nc3sc4c(=O)[nH]cnc4c3cc2CS1 | ? | 9% | 13µM* | ? | 26% | 14%
Cc1ccc(CN2CCCn3nc(C(=O)NCc4cc(C)ccc4C)cc3C2=O)cc1 | nt | nt | -15% | nt | nt | nt
O=C(Nc1nc2ccccc2[nH]1)c1cccc(S(=O)(=O)N2CCOCC2)c1 | 22% | -4% | ? | -5% | 19% | 13%
Cn1cnc(S(=O)(=O)N2CCCC(C(=O)Nc3cccc(C#N)c3)C2)c1 (configuration not stated) | nt | nt | -1% | nt | nt | nt
CN1C(=O)/C(=C/C=C2\SCCN2C)SC1=S | 2.5µM* | nt | 1.9µM* | ? | 2.5µM* | 3.2µM*
Cc1ccc(-n2nnc3ccccc3c2=O)cc1C | 14µM* | 8% | 2%[2.3 µM] | ? | ? | 3.5µM*
COc1ccc(NC(=O)c2ccc(C)cc2Cl)c([N+](=O)[O-])c1 | 12% | -10% | 6µM* | ? | ? | ?
CCOC(=O)c1ccc(NC(=O)C2CCCO2)cc1 (configuration not stated) | 43% | -2% | ? | 27% | ? | 6.3µM*
SMILES | SMN2 splice up | uPA surface inh | FLuc modulator | ELG1 genotox | NPC1 promoter act | Rab9 promoter act
COc1ccccc1CCNC(=O)c1cc(-c2ccncc2)nc2ccc(Br)cc12 | -6% | -1% | 2% | -9% | -4% | -10%
CN(C)CC#Cc1cncc(C(=O)NNC(=O)Nc2ccc(Cl)cc2)c1 | nt | 6% | 24µM* | 0% | 4% | 2%
O=C(Nc1ccn(Cc2ccc(Cl)cc2)n1)c1ccccc1 | 13µM* | 5% | 11µM* | ? | ? | 3.5µM*
CCOc1ccc(-n2c(=O)c3c(C)c(C)sc3n(CC(=O)NCCc3ccccc3)c2=O)cc1 | 4% | nt | -2% | nt | nt | nt
Cc1c(-c2nc3ccccc3[nH]2)cnn1C | nt | 10% | ? | 6% | 3% | -5%
O=C(N/N=C/c1ccco1)c1cc(-c2ccccc2)nc2ccccc12 | nt | -12% | 21µM* | -4% | 13% | 0%
Cc1ccc(-c2cc(C(=O)O)n(Cc3ccccc3)n2)cc1 | -20% | nt | ? | nt | nt | nt
Cc1ccc(/C=C2\SC(=S)N(CCC(=O)NCCCN3CCOCC3)C2=O)cc1 | nt | -10% | ? | -8% | -2% | -2%
COc1ccc(C(C(=O)NCc2ccccc2)N(C(=O)Cn2nnc3ccccc32)c2ccc(F)cc2)cc1 (configuration not stated) | 9% | nt | -1% | nt | nt | nt
O=C(Cc1cccs1)N/N=C/C(Br)=C/c1ccccc1 | ? | 7% | ? | ? | 3.2µM* | 4µM*
O=C(CCCCl)NC(=S)Nc1ccc(CN2CCOCC2)cc1 | nt | 1% | 6% | 6% | -4% | 6%
CS(=O)(=O)N1N=C(c2ccc(Br)cc2)CC1c1ccc2c(c1)OCO2 (configuration not stated) | 25µM* | nt | 4.3µM* | ? | 1.1µM* | 0.63µM*
Cc1nc(N)sc1-c1csc(N(C)c2ccc(O)cc2)n1 | ? | nt | 4.8µM* | ? | ? | ?
Cc1cc(CN(C)C(=O)c2cc(COc3ccc(C)c(C)c3)on2)on1 | nt | 18% | 12µM* | 16µM* | 2.5µM* | 1.4µM*
Cc1nc2ccccc2c(=O)n1NC(=O)CCC(=O)O | 16% | 3% | -2% | 2% | -2% | -2%
CN1/C(=C\C=C2/C(=O)Oc3ccccc3C2=O)C(C)(C)c2ccccc21 | ? | -1% | ? | ? | ? | 2.8µM*
Cc1cc(Cl)ccc1OCC(=O)NNC(=O)c1ccco1 | nt | -6% | 9.5µM* | ? | 10% | 26%
O=C(NCCc1nnc2ccc(N3CCCCCC3)nn12)c1ccccc1F | nt | 1% | nt | nt | nt | nt
O=C(NCC1CCCO1)c1cc(-c2ccccc2)nc2ccc(Br)cc12 (configuration not stated) | nt | 3% | 2.4µM* | -2% | 1% | 7%
Cc1c(CC(=O)NCCC(=O)O)c(=O)oc2cc3occ(-c4ccccc4)c3cc12 | nt | 3% | 15µM* | 1% | -2% | 7%
Cc1ccc(-n2nc(C)c3cc(C(=O)O)sc32)cc1 | 8% | -5% | 19µM* | 3% | -1% | -4%
NC(=O)c1ccc(NC(=O)COC(=O)c2ccc3ccccc3n2)cc1 | nt | 2% | nt | -3% | nt | nt
Cc1cc2c(NC(=O)Nc3ccccc3)cccc2nn1 | nt | -2% | -15% | ? | -2% | 1%
CCOc1ccc(-c2noc(CSc3nnc(-c4ccccc4)n3-c3ccccc3)n2)cc1 | -15% | nt | 2% | nt | nt | nt
COc1cccc(/C=C/c2nc(C#N)c(N3CCCCC3)o2)c1 | 0% | nt | -15% | nt | nt | nt
O=C(c1cc(-c2ccncc2)nc2ccc(Br)cc12)N1CCN(c2ccccn2)CC1 | -28% | 3% | 17µM* | nt | nt | nt
